Consider eleven compounds from PubChem BioAssay (NCI).

Compounds without any hit were thinned out: in the full panel of roughly 83,000, 20% have a hit.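 Activity criterion: percent growth below 10, measured after cells in 96-well plates were exposed to a single compound concentration for 48 hours.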 The source made the active and inactive calls.

The test system of this test is MDA-MB-468 breast. The test is described as follows: NCI-60 one-dose screen, 48 h (100 = growth as untreated, 0 = no growth, -100 = all killed). Conditions: 10 µM unless noted.
Regarding `COc1ccccc1/C=C1\Oc2cc(OCCCN3CCCC3)ccc2C1=O`, the growth was 85.9% (inactive).

Turning to `COc1cc(/C=C/c2cc(/C=C/c3ccc(O)c(OC)c3)n(C(=O)Nc3ccc(F)cc3)n2)ccc1O`, the growth was -14.6% (active). The same measure for `CN1CCN(CCOc2ccc(-c3cnc4c(-c5cccc(F)c5)cnn4c3)cc2)CC1`: 65.4% (inactive); for `CCN(CC)CCCNc1cccc2c(SCc3ccccc3)ccnc12`: 88.3% (inactive); for `O=C(Nc1ccc(Cl)c(Cl)c1)OCn1ncc2ccc([N+](=O)[O-])cc21`: 87% (inactive). The same measure for `COc1cc(/C=C2\C(=O)N(CC(O)COc3cc(O)c4c(=O)cc(-c5ccccc5)oc4c3)c3ccccc32)cc(OC)c1O` (stereo unspecified): 74.3% (inactive). The same measure for `O=C(/C=C/c1ccco1)Nc1ncc(Cc2cc(Cl)ccc2Cl)s1`: 14.6% (inactive); for `O=C(COc1ccc(C2SCC(=O)N2c2ccc(F)cc2)cc1)c1ccccc1` (stereo unspecified): 89.1% (inactive). As to `Nc1nc2ccc(CNc3ccc(C(=O)NC(CC(=O)O)C(=O)O)cc3)cc2c(=O)[nH]1` (stereo unspecified), the growth was 81.6% (inactive).

Regarding `CCCCC[C@H](O)C/C=C1/C(=O)C=C[C@@H]1C/C=C\CCCC(=O)O`, the growth was 67.4% (inactive).

`O=[N+]([O-])c1ccc(S(=O)(=O)OCCCCOS(=O)(=O)c2ccc([N+](=O)[O-])cc2)cc1`: the growth was 92.2% (inactive).
